According to PubChem BioAssay AID652175 (National Center for Advancing Translational Sciences (NCATS), 2013):
Several values for one entry are separate records, joined by “and”; a condition that tells them apart may be missing. Equal entries are not always repeated. Inconclusive results are not listed. Values without a mark were called inactive. Activity calls are given as the source filed them. Calls follow the shape of the dose curve; as a rule, active = well fitted inhibition curve with a large enough effect; inconclusive = small, poorly fitted or top-dose-only effect; inactive = no such curve, though single readings can be large or run the other way.

Assay: qHTS Assay for Lipid Storage Modulators: S3 Assay against Probe and Analogs
Conditions: Drosophila S3 cells, BODIPY lipid droplet fluorescence, 18-24 h, oleic acid added to induce droplets; series mostly up to 46.1 µM; activity, negative = lipid storage inhibition: at the top concentration
Outline: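 Drosophila S3 cells, 5,000/well, dosed with compounds (0.46% DMSO final) and oleic acid to induce lipid droplets, 18-24 h at 25 °C. BODIPY 493/503 and Cell Tracker Red read by laser-scanning cytometry; % activity relative to 20 uM Triacsin C.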

| SMILES | activity, negative = lipid storage inhibition [%] | Potency |
| --- | --- | --- |
| CCOC(=O)C1CCN(C(=O)C(C)(C)NC(=O)Nc2ccc([N+](=O)[O-])cc2)CC1 | -60 |  |
| O=C(NC1CCCc2c1cnn2-c1ccc(F)cc1F)c1ccccc1 (stereo not drawn) |  | 20.9 nM (active) and 26.4 nM (active) |
| CCOc1ccc(CCNC(=O)c2cc3sccc3n2Cc2ccccc2)c(F)c1OCC | -100 |  |
| O=C(NCCc1ccc(O)c(O)c1)c1cc2sccc2n1Cc1ccccc1 | 26.7 |  |
| CCOC(=O)C1CCN(C(=O)CNC(=O)Nc2ccccc2Cl)CC1 | -20 |  |
| O=C(NC1CCCc2c1cnn2-c1ccc(F)cc1F)c1ccsc1 (stereo not drawn) |  | 11.8 nM (active) |
| COc1cc(Nc2ncc(F)c(Nc3ccc4c(n3)NC(=O)C(C)(C)O4)n2)cc(OC)c1OC | -83.3 |  |
| CCOC(=O)C1CCN(C(=O)C(C)(C)NC(=O)Nc2ccc(C#N)cc2)CC1 | -43.3 |  |
| O=C(Nc1ccccc1-c1cn2c(CN3CCNCC3)csc2n1)c1cnc2ccccc2n1 | -100 |  |
| O=C(c1cc2sccc2n1Cc1ccccc1)N(CCc1ccc(O)c(O)c1)Cc1ccccc1 | 167 |  |
| CCOc1ccc(CCNC(C)=O)cc1OCC | -23.3 |  |
| COc1cc(C)c(Sc2cnc(NC(=O)c3ccc(CNC(C)C(C)(C)C)cc3)s2)cc1C(=O)N1CCN(C(C)=O)CC1 (stereo not drawn) | 120 |  |
| O=C(NC1CCCc2c1cnn2-c1cccc(O)c1)c1ccccn1 (stereo not drawn) |  | 41.8 nM (active) |
| CC1=C(C(=O)NC2CCCc3c2cnn3-c2ccc(F)cc2F)OCCO1 (stereo not drawn) |  | 59 nM (active) |
| CCOc1ccc(CCN(C)C(=O)c2cc3sccc3n2Cc2ccccc2)cc1OCC |  | 469 nM (active) |
| CCOc1ccc(CCNC(=O)c2cnon2)cc1OCC | -10 |  |
| Cc1cccc(-c2ccc3ncnc(NCc4cccc(F)c4)c3c2)c1 | -96.7 |  |
| O=C(NC1CCCc2c1cnn2-c1ccc(F)cc1F)C1CC1 (stereo not drawn) | -100 |  |
